# In PubChem BioAssay AID493056 (National Center for Advancing Translational Sciences (NCATS), 2011):
# Where “and” joins values, the source holds several entries; their conditions need not be identical. Equal entries are not always repeated. Screen size: about 360,000 compounds; about 2,400 (0.67%) were called active. This is one part of a sample in which actives are shown more often than they occur. Rule as the data show it: active = enhancement above about 30%; inactive = the rest. Where a structure was tested more than once in an assay, its records may differ in their call.
# Molecular target: Thyrotropin-releasing hormone receptor (Homo sapiens) (UniProt P34981)
# Assay: qHTS for Small Molecule Agonists and Allosteric Enhancers of Human TRH Receptor: Primary Screen for Enhancers; also: 0% is about no effect
# Conditions: TRHR cells, fluo-8 calcium fluorescence, EC20 TRH enhancement; at 2 µM; stronger effect = higher value
# How it was run: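 TRHR-expressing cells loaded with fluo-8 calcium dye were read kinetically (ex 480/em 530) during compound addition, then stimulated with an EC20 of TRH (10 nM final). Enhancement of the Gq-mediated intracellular calcium response was scored.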
# Sequence of Thyrotropin-releasing hormone receptor (Homo sapiens) (P34981 whole entry, looked up): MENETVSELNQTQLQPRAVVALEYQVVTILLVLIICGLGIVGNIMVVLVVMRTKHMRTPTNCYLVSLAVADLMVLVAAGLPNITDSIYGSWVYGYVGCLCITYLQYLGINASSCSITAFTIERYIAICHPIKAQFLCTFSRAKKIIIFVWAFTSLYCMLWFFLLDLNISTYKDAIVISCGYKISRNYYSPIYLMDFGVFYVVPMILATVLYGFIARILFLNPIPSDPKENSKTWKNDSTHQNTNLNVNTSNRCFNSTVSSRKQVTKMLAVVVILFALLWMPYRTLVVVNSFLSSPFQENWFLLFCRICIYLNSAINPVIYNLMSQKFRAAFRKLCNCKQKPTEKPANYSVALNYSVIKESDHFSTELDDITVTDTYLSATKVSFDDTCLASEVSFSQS
row,SMILES,enhancement
1,Cc1cc(Cl)ccc1OCC(=O)N(Cc1ccc(N(C)C)cc1)C1CCS(=O)(=O)C1 (stereo unspecified),-2.26% (inactive)
2,O=C(NC1(C(F)(F)F)N=C(c2ccccc2)N(C2CCCCC2)C1=O)c1ccccc1F (stereo unspecified),-3.75% (inactive)
3,COc1cc(C(=O)NCC(=O)NCCSc2ccc(Br)cc2)cc(OC)c1OC,1.93% (inactive)
4,Cc1n[nH]c(C)c1S(=O)(=O)N1CCCC(C(=O)NCC2COc3ccccc3O2)C1 (stereo unspecified),-5.61% (inactive)
5,CCNC(=O)c1ccc(OCC(=O)Nc2ccc(F)cc2)c(OC)c1,13.5% (inactive)
6,COc1cc(OC)c(NC(=O)Cc2ccc(-n3c(C)nc4cccnc43)cc2)cc1Cl,9.81% (inactive)
7,Cc1nc(CN(C)C(=O)CC2C(=O)NCCN2Cc2ccc(F)cc2)cs1 (stereo unspecified),20.6% (inactive)
8,CCOc1ccc(C(=O)c2cn(Cc3ccc(F)cc3)c3ccc(F)cc3c2=O)cc1,-6.47% (inactive)
9,O=C(NCCc1csc(-c2ccc(C(F)(F)F)cc2)n1)C(=O)Nc1ccc(F)c(Cl)c1,0.606% (inactive)
10,CCCCCn1c(CCNC(=O)c2ccc(F)cc2)nc2ccccc21,-6.28% (inactive)
11,Cc1ccc(S(=O)(=O)N2CCN(C(=O)c3cccs3)CC2)cc1,0.403% (inactive)
12,CCOC(=O)C1CCN(c2csc3ccc(C)cc3c2=O)CC1,-6.67% (inactive)
13,CCC(Sc1nc2n[nH]c(C)c2c(=N)n1-c1ccccc1Cl)C(=O)N(CC)CC (stereo unspecified),-2.62% (inactive)
14,Cc1ccc(NNC(=O)c2cccs2)cc1Cl,-3.86% (inactive)
15,O=C(CSc1cn(CC(=O)N2CCOCC2)c2ccccc12)Nc1ccccc1,-5.59% (inactive)
16,Cc1cc(-c2ccccc2)n2nc(-c3ccccc3)cc2n1,33% (active)
17,CCOC(=O)c1ccccc1NC(=O)CCc1c(C)nc2c(c1C)c(=O)n(C)c(=O)n2C,-7.61% (inactive)
18,Cc1ccc(S(=O)(=O)NC(N)=NCCC[C@@H](NC(=O)CNC(=O)c2ccccc2)C(=O)Nc2cc(C(F)(F)F)ccc2Cl)cc1,2.23% (inactive)
19,COc1cc(OC)c(NC(=O)c2cnc(N3CCCC3)nc2C)cc1Cl,0.561% (inactive)
20,O=C1N=C(N2CCOCC2)S/C1=C\C=C/c1ccccc1,-2.61% (inactive)
21,CCOc1ccc(C(C)=O)cc1COC(=O)c1cnc(Cl)c(Cl)c1,22.5% (inactive)
22,CC(NC(=O)COc1ccccc1)C(=O)NC1=NCCS1 (stereo unspecified),1.42% (inactive)
23,CCOc1ccc(N/C=C/C(=O)c2cc(OC)c(OC)c(OC)c2)cc1,36% (active)

row,SMILES,enhancement
1,Cc1nn(-c2nc(-c3ccccc3)cc(C(F)(F)F)n2)c(C)c1Cl,-7.42% (inactive)
2,Cc1nn(CC(=O)NCCc2ccccc2)c(=O)c2c1sc1ccccc12,-4.11% (inactive)
3,CC1COc2ccccc2N1C(=O)c1cccnc1Cl (stereo unspecified),30.7% (active)
4,COc1cccc(CN(C)CC(=O)Nc2sc3c(c2C#N)CCC3)c1,40.2% (active)
5,COc1cccc(N2CC(NC(=O)/C=C\c3ccccc3)CC2=O)c1 (stereo unspecified),5.73% (inactive)
6,COc1ccc(CCNC(=O)CCc2ccccc2O)cc1OC,-5.5% (inactive)
7,Cc1cc(C)c2oc(C(=O)Nc3ccc(S(=O)(=O)N(C)c4ccccc4)cc3)cc(=O)c2c1,0.252% (inactive)
8,CCN(CC)c1ccc(C2C(C(N)=O)=C(C)Nc3nc(SCc4ccccc4)nn32)cc1 (stereo unspecified),3.72% (inactive)
9,COc1cc(Cl)c(NC(=O)C(NS(=O)(=O)c2cccs2)C(C)C)c(OC)c1 (stereo unspecified),8.88% (inactive)
10,Cc1csc(CN(C)C(=O)CC2C(=O)NCCN2CC(C)(C)C)n1 (stereo unspecified),44.2% (active)
11,CCOC(=O)c1ccc(N2C(=O)c3[nH]nc(-c4ccccc4)c3C2c2ccc(C(C)C)cc2)cc1 (stereo unspecified),7.37% (inactive)
12,Cc1ccc(S(=O)(=O)c2nc(-c3cccs3)oc2NCc2cccnc2)cc1,-3.44% (inactive)
13,O=c1o[nH]c(-c2ccccc2)c1N=Nc1c(F)cccc1Cl,45.6% (active)
14,O=C1NC(c2ccccc2)Oc2ccccc21 (stereo unspecified),36.1% (active)
15,O=[S+]([O-])(c1ccc(OC(F)(F)F)cc1)N1CCN([S+](=O)([O-])c2ccc3c(c2)OCCO3)CC1,-5.08% (inactive)
16,CCc1nc2c(cnn2-c2ccc(C)cc2)c(=O)n1-c1ccc(C)cc1,-4.12% (inactive)
17,COc1ccc(/C(O)=C2/C(=O)C(=O)N(CCCN(C)C)C2c2ccccc2)cc1OC (stereo unspecified),7.56% (inactive)
18,O=c1cc(CSc2ncn[nH]2)[nH]c2ccc(F)cc12,0.991% (inactive)
19,COC(=O)c1cccc(Cn2nnc3sc4c(c3c2=O)CCC(C(C)(C)C)C4)c1 (stereo unspecified),-1.23% (inactive)
20,CN(C)c1ccc(NC(=O)CSc2nc(-c3ccco3)cc(C(F)(F)F)n2)cc1,10.8% (inactive)
21,O=C(Cn1c[n+](CC(=O)c2ccc([N+](=O)[O-])cc2)cn1)c1ccc([N+](=O)[O-])cc1,-6.86% (inactive) and 34.2% (active)
22,CCOC(=O)c1ccc(COC(=O)CCc2nc(-c3ccccc3)c(-c3ccccc3)o2)cc1,31.7% (active)
23,CN(C)S(=O)(=O)c1ccc(C(=O)N(Cc2cccnc2)c2nc3c(F)cc(F)cc3s2)cc1,-9.57% (inactive)

row,SMILES,enhancement
1,N/C(=N\OC(=O)c1ccc2c(c1)OCO2)c1ccc(Br)cc1,-2.97% (inactive)
2,Cc1ccc(C)c(N2CCN(CCCNC(=O)Nc3ccc(Cl)cc3)CC2)c1,2.7% (inactive)
3,CCOC(=O)/C(C#N)=C\c1c(C)cc(C)c(COC(C)=O)c1C,14.9% (inactive)
4,O=C(CNC(=O)c1ccc(Cl)cc1Cl)OC(C(=O)Nc1cc(C(F)(F)F)ccc1Cl)c1ccccc1 (stereo unspecified),10.6% (inactive)
5,CCOc1ccc(C(=O)c2cn(Cc3ccccc3OC)c3ccc(F)cc3c2=O)cc1,-0.366% (inactive)
6,CC(NC(=O)c1ccc(N2CCNCC2)c([N+](=O)[O-])c1)C12CC3CC(CC(C3)C1)C2 (stereo unspecified),31.1% (active)
7,O=C(COC(=O)c1ccc(O)cc1O)NNC(=O)c1cccs1,6.82% (inactive)
8,O=C(Nc1ccccc1)c1ccccc1NC(=O)C(F)(F)F,-2.9% (inactive)
9,Cc1cc(C)c(NC(=O)CCc2c(C)nc3c(c(C)nn3C(C)(C)C)c2C)c(C)c1,31% (active)
10,Cc1cccnc1CCNC(=O)C1CCC(=O)N(Cc2cccc(F)c2)C1 (stereo unspecified),-0.481% (inactive)
11,Cc1ccccc1OCc1ccc(-c2nc(C#N)c(N3CCCCC3)o2)o1,0.624% (inactive)
12,Cc1ccc(Cl)cc1N1CCN(C(=O)c2cnc3c(-c4ccc(F)cc4)c(C)nn3c2C)CC1,-2.73% (inactive)
13,CCCC(=O)Nc1cc2nn(-c3ccccc3)nc2cc1C,-3.06% (inactive)
14,C/C(=N\NC(=O)c1cccc([N+](=O)[O-])c1)c1cccnc1,3.55% (inactive)
15,Cc1ccc(S(=O)(=O)N2CCC(N3CCCCCC3)CC2)cc1,26.1% (inactive)
16,COc1ccc(C2(C)NC(=O)N(CC(=O)c3ccc4c(c3)OCO4)C2=O)cc1 (stereo unspecified),2.8% (inactive)
17,Cc1cccc(NC(=O)CSc2ncc(-c3ccccc3)[nH]2)c1C,-2.76% (inactive)
18,COc1ccc(-c2nc3sc(CCNS(=O)(=O)c4ccc(F)c(C)c4)c(C)n3n2)cc1,-2.89% (inactive)
19,COc1cccc(NC(=O)c2csnn2)c1,1.76% (inactive)
20,Cc1ccc(-c2cc(C(F)(F)F)c(C#N)c(SCC(=O)Nc3ccccc3)n2)cc1,7.58% (inactive)
21,O=C(CN1C(=O)c2cccc3cccc1c23)Nc1ccccc1,43.7% (active)
22,O=c1c2cccnc2n(Cc2cccc(F)c2)c(=O)n1Cc1ccccc1Cl,-4.81% (inactive)
23,CCCCn1c(=N)c(S(=O)(=O)c2ccccc2)cc2c(=O)n3cccc(C)c3nc21,1.28% (inactive)

row,SMILES,enhancement
1,COc1ccc(-c2cc(-c3ccccc3)nc3c2COc2ccc(Cl)cc2-3)cc1,2.02% (inactive)
2,Cc1ccc(S(=O)(=O)N2CCN(C)CC2)cc1,33.6% (active)
3,CC(=O)c1ccc(N2CCN(c3nc4c(S(=O)(=O)c5ccccc5)nnn4c4ccc(Cl)cc34)CC2)cc1,1.21% (inactive)
4,CN(Cc1ccccc1)c1ccc(-c2nc(-c3ccccc3)no2)cc1[N+](=O)[O-],5.53% (inactive)
5,Cc1ccccc1CSc1nc2c([nH]c3ccccc32)c(=O)n1C,-2.07% (inactive)
6,COc1ccc(NC(=O)c2sc3nc(-c4cc5cccc(OC)c5oc4=O)[nH]c(=O)c3c2C)cc1,8.15% (inactive)
7,C=CCC1=C/C(=C\c2c(N)n3nc(CC(=O)N4CCOCC4)sc3nc2=O)C=C(OC)C1=O,52.7% (active)
8,COc1ccc(Cl)cc1NC(=O)C(C)Sc1nc2c(c(=O)[nH]1)CCCC2 (stereo unspecified),0.18% (inactive)
9,Cc1cccc(NC(=O)c2nnn(CC(=O)Nc3ccc(C(C)C)cc3)c2N)c1C,16.4% (inactive)
10,CCOc1cc2[nH]c(=O)n(Cc3ccc(C(=O)NCCN(CC)CC)cc3)c(=O)c2cc1OCC,6.62% (inactive)
11,O=C(Nc1ccccc1)c1cccnc1Nc1ccccc1,47.9% (active)
12,O=S(=O)(c1cccs1)N1CCN(CCOc2ccccc2)CC1,5.02% (inactive)
13,C/C(=N\OC(=O)c1ccccc1)c1c(C)nc2cc(C)ccn12,-2.45% (inactive)
14,CCCN(CCC)CCNC(=O)c1ccc2c(c1)NC(=O)C(CS(=O)(=O)Cc1cccc(Br)c1)N2 (stereo unspecified),5.05% (inactive)
15,COC(=O)c1cc(N2CCNCC2)nc2ccccc12,50.7% (active)
16,O=C(CSc1ccc(-c2ccccn2)nn1)Nc1ccccc1,-3.04% (inactive)
17,O=C(C1COc2ccccc2O1)N(Cc1cccnc1)c1nc2c(F)cc(F)cc2s1 (stereo unspecified),-1.37% (inactive)
18,Cc1ccccc1NC(=O)Cn1c(=O)n(CCCCC(=O)NCc2ccccc2Cl)c(=O)c2ccccc21,2.95% (inactive)
19,Cc1ccn2c(Nc3ccc4c(c3)OCCO4)c(-c3ccc(C)s3)nc2c1,-3.6% (inactive)
20,Cc1c(CNC(C)c2ccccc2)c(C(=O)O)c(C)n1Cc1c(F)cccc1Cl (stereo unspecified),0.16% (inactive)
21,Cc1cc(C)cc(Nc2ncnc3onc(-c4ccc(F)cc4)c23)c1,5.09% (inactive)
22,COc1ccc(NC(=O)CSc2nc3ccccc3[nH]2)cc1,39.7% (active)
